# Measurements taken from the supplement of paper PMC12282887.
# ± gives the standard deviation of the averaged measurements.
# Columns and labels:
# Test in all cases: promoter activity interaction Z-score (Lux/OD deviation from empty-vector control); higher = stronger promoter induction by the compound
# [1] = test system: E. coli BW25113 acrABp lux reporter
# Outline: (§1)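 E. coli BW25113, as wild type or one of three single-gene deletion strains, carried low-copy luxCDABE promoter reporters and grew in 40 µl LB Lennox in 384-well plates at 37°C, with OD600 and luminescence read every 30 min for 12 h. Each compound was run at four 1:2 dilutions in biological duplicates, integration spanned 0–8 h for wild type and 1–9 h for deletion strains, and wells under 10% of the median growth value were dropped. The score is the Z-transformed residual of growth-normalised luminescence fitted against a control.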
# [2] = test system: E. coli BW25113 marRABp lux reporter
# Outline: as §1
# [3] = test system: E. coli BW25113 micFp lux reporter
# Outline: as §1
# [4] = test system: E. coli BW25113 ompFp lux reporter
# Outline: as §1
# [5] = test system: E. coli BW25113 robp lux reporter
# Outline: as §1
# [6] = test system: E. coli BW25113 soxSp lux reporter
# Outline: as §1
# [7] = test system: E. coli BW25113 tolCp lux reporter
# Outline: as §1
# [8] = 24.3 µg/ml, genetic background: wild type
# [9] = 24.3 µg/ml, genetic background: ΔmarA
# [10] = 24.3 µg/ml, genetic background: Δrob
# [11] = 24.3 µg/ml, genetic background: ΔsoxS
# [12] = 48.5 µg/ml, genetic background: wild type
# [13] = 48.5 µg/ml, genetic background: ΔmarA
# [14] = 48.5 µg/ml, genetic background: Δrob
# [15] = 48.5 µg/ml, genetic background: ΔsoxS
# [16] = 97.1 µg/ml, genetic background: wild type
# [17] = 97.1 µg/ml, genetic background: ΔmarA
# [18] = 97.1 µg/ml, genetic background: Δrob
# [19] = 97.1 µg/ml, genetic background: ΔsoxS
# [20] = 194.2 µg/ml, genetic background: wild type
# [21] = 194.2 µg/ml, genetic background: ΔmarA
# [22] = 194.2 µg/ml, genetic background: Δrob
# [23] = 194.2 µg/ml, genetic background: ΔsoxS
smiles,measurement,setting,value
Cn1c(=O)c2c(ncn2C)n(C)c1=O [Caffeine],promoter activity interaction Z-score,[1]; [8],-0.0906 ± 0.17
same,promoter activity interaction Z-score,[1]; [9],1.25 ± 2.5
same,promoter activity interaction Z-score,[1]; [10],0.229 ± 0.12
same,promoter activity interaction Z-score,[1]; [11],0.234 ± 0.23
same,promoter activity interaction Z-score,[1]; [12],0.0551 ± 0.06
same,promoter activity interaction Z-score,[1]; [13],0.244 ± 1.1
same,promoter activity interaction Z-score,[1]; [14],0.254 ± 0.35
same,promoter activity interaction Z-score,[1]; [15],0.3 ± 0.18
same,promoter activity interaction Z-score,[1]; [16],0.0174 ± 0.31
same,promoter activity interaction Z-score,[1]; [17],0.17 ± 0.29
same,promoter activity interaction Z-score,[1]; [18],0.132 ± 0.014
same,promoter activity interaction Z-score,[1]; [19],0.864 ± 1
same,promoter activity interaction Z-score,[1]; [20],0.303 ± 0.24
same,promoter activity interaction Z-score,[1]; [21],-0.0252 ± 0.29
same,promoter activity interaction Z-score,[1]; [22],0.0753 ± 0.22
same,promoter activity interaction Z-score,[1]; [23],0.762 ± 0.37
same,promoter activity interaction Z-score,[2]; [8],0.925 ± 0.19
same,promoter activity interaction Z-score,[2]; [9],1.52 ± 0.3
same,promoter activity interaction Z-score,[2]; [10],0.0874 ± 0.094
same,promoter activity interaction Z-score,[2]; [11],0.874 ± 0.41
same,promoter activity interaction Z-score,[2]; [12],1.58 ± 0.15
same,promoter activity interaction Z-score,[2]; [13],1.47 ± 0.32
same,promoter activity interaction Z-score,[2]; [14],-0.0293 ± 0.12
same,promoter activity interaction Z-score,[2]; [15],1.28 ± 0.27
same,promoter activity interaction Z-score,[2]; [16],1.63 ± 0.018
same,promoter activity interaction Z-score,[2]; [17],2.83 ± 0.69
same,promoter activity interaction Z-score,[2]; [18],0.0326 ± 0.04
same,promoter activity interaction Z-score,[2]; [19],1.55 ± 0.65
same,promoter activity interaction Z-score,[2]; [20],3.65 ± 0.97
same,promoter activity interaction Z-score,[2]; [21],4.03 ± 0.93
same,promoter activity interaction Z-score,[2]; [22],0.103 ± 0.13
same,promoter activity interaction Z-score,[2]; [23],2.91 ± 1.6
same,promoter activity interaction Z-score,[3]; [8],1.28 ± 0.39
same,promoter activity interaction Z-score,[3]; [9],1.01 ± 0.13
same,promoter activity interaction Z-score,[3]; [10],0.0768 ± 0.058
same,promoter activity interaction Z-score,[3]; [11],1.65 ± 0.72
same,promoter activity interaction Z-score,[3]; [12],2.71 ± 0.15
same,promoter activity interaction Z-score,[3]; [13],1.72 ± 0.17
same,promoter activity interaction Z-score,[3]; [14],-0.0682 ± 0.092
same,promoter activity interaction Z-score,[3]; [15],2.27 ± 0.1
same,promoter activity interaction Z-score,[3]; [16],3.93 ± 0.29
same,promoter activity interaction Z-score,[3]; [17],3.13 ± 0.049
same,promoter activity interaction Z-score,[3]; [18],-0.0129 ± 0.082
same,promoter activity interaction Z-score,[3]; [19],4.2 ± 0.47
same,promoter activity interaction Z-score,[3]; [20],9.84 ± 0.76
same,promoter activity interaction Z-score,[3]; [21],6.96 ± 1.9
same,promoter activity interaction Z-score,[3]; [22],0.216 ± 0.022
same,promoter activity interaction Z-score,[3]; [23],9.87 ± 0.2
same,promoter activity interaction Z-score,[4]; [8],0.171 ± 0.69
same,promoter activity interaction Z-score,[4]; [9],0.0413 ± 0.047
same,promoter activity interaction Z-score,[4]; [10],0.636 ± 0.1
same,promoter activity interaction Z-score,[4]; [11],0.0579 ± 0.15
same,promoter activity interaction Z-score,[4]; [12],0.648 ± 0.61
same,promoter activity interaction Z-score,[4]; [13],0.121 ± 0.51
same,promoter activity interaction Z-score,[4]; [14],-0.106 ± 0.46
same,promoter activity interaction Z-score,[4]; [15],-0.0276 ± 0.3
same,promoter activity interaction Z-score,[4]; [16],-0.351 ± 0.49
same,promoter activity interaction Z-score,[4]; [17],0.00292 ± 0.16
same,promoter activity interaction Z-score,[4]; [18],-0.133 ± 0.69
same,promoter activity interaction Z-score,[4]; [19],0.291 ± 0.42
same,promoter activity interaction Z-score,[4]; [20],0.651 ± 0.51
same,promoter activity interaction Z-score,[4]; [21],0.268 ± 0.19
same,promoter activity interaction Z-score,[4]; [22],0.227 ± 0.64
same,promoter activity interaction Z-score,[4]; [23],0.245 ± 0.21
same,promoter activity interaction Z-score,[5]; [8],0.0869 ± 0.41
same,promoter activity interaction Z-score,[5]; [9],1.13 ± 1.2
same,promoter activity interaction Z-score,[5]; [10],0.442 ± 0.56
same,promoter activity interaction Z-score,[5]; [11],1.35 ± 0.27
same,promoter activity interaction Z-score,[5]; [12],1.03 ± 0.53
same,promoter activity interaction Z-score,[5]; [13],-0.488 ± 0.27
same,promoter activity interaction Z-score,[5]; [14],0.545 ± 0.89
same,promoter activity interaction Z-score,[5]; [15],1.19 ± 0.12
same,promoter activity interaction Z-score,[5]; [16],-0.142 ± 0.26
same,promoter activity interaction Z-score,[5]; [17],-0.194 ± 0.34
same,promoter activity interaction Z-score,[5]; [18],-0.0955 ± 0.42
same,promoter activity interaction Z-score,[5]; [19],-0.0533 ± 0.92
same,promoter activity interaction Z-score,[5]; [20],-0.121 ± 0.73
same,promoter activity interaction Z-score,[5]; [21],-0.257 ± 0.088
same,promoter activity interaction Z-score,[5]; [22],0.111 ± 1.4
same,promoter activity interaction Z-score,[5]; [23],-1.19 ± 0.4
same,promoter activity interaction Z-score,[6]; [8],-0.0276 ± 0.14
same,promoter activity interaction Z-score,[6]; [9],0.29 ± 0.3
same,promoter activity interaction Z-score,[6]; [10],0.512 ± 0.15
same,promoter activity interaction Z-score,[6]; [11],-0.000875 ± 0.083
same,promoter activity interaction Z-score,[6]; [12],0.149 ± 0.051
same,promoter activity interaction Z-score,[6]; [13],0.331 ± 0.32
same,promoter activity interaction Z-score,[6]; [14],0.0369 ± 0.011
same,promoter activity interaction Z-score,[6]; [15],0.0413 ± 0.11
same,promoter activity interaction Z-score,[6]; [16],0.0939 ± 0.035
same,promoter activity interaction Z-score,[6]; [17],0.405 ± 0.044
same,promoter activity interaction Z-score,[6]; [18],0.395 ± 0.12
same,promoter activity interaction Z-score,[6]; [19],0.167 ± 0.44
same,promoter activity interaction Z-score,[6]; [20],0.212 ± 0.044
same,promoter activity interaction Z-score,[6]; [21],0.529 ± 0.026
same,promoter activity interaction Z-score,[6]; [22],0.257 ± 0.16
same,promoter activity interaction Z-score,[6]; [23],0.6 ± 0.85
same,promoter activity interaction Z-score,[7]; [8],-0.298 ± 0.42
same,promoter activity interaction Z-score,[7]; [9],0.922 ± 0.83
same,promoter activity interaction Z-score,[7]; [10],-0.0951 ± 0.85
same,promoter activity interaction Z-score,[7]; [11],0.425 ± 0.39
same,promoter activity interaction Z-score,[7]; [12],0.642 ± 1.2
same,promoter activity interaction Z-score,[7]; [13],0.724 ± 0.083
same,promoter activity interaction Z-score,[7]; [14],-0.684 ± 0.056
same,promoter activity interaction Z-score,[7]; [15],0.896 ± 0.56
same,promoter activity interaction Z-score,[7]; [16],0.921 ± 0.51
same,promoter activity interaction Z-score,[7]; [17],0.55 ± 0.57
same,promoter activity interaction Z-score,[7]; [18],-0.368 ± 0.11
same,promoter activity interaction Z-score,[7]; [19],1.64 ± 0.38
same,promoter activity interaction Z-score,[7]; [20],1.37 ± 0.41
same,promoter activity interaction Z-score,[7]; [21],1.61 ± 1.5
same,promoter activity interaction Z-score,[7]; [22],0.892 ± 0.67
same,promoter activity interaction Z-score,[7]; [23],0.579 ± 1
